From PubChem BioAssay (EPA / NIEHS)
Inconclusive results are not listed. Calls of active or inactive are those of the source. Rule for the calls, unless noted: active = hit-call score of the fitted dose curve at least 0.9, where 1 is the maximum; inactive = score below 0.9.

Assays:
[1] = CCTE_Mundy_HCI_Cortical_Synap_Neur_Matur_NeuriteSpotCountPerNeuron: CCTE's Synaptogenesis and Neurite Maturation Assay in rat cortical cells for Neurite Spot Count per Neuron Count, Mundy Lab (AID 2284215)
In short: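 Rat cortical primary cultures; AraC DIV 5 to arrest glia; dosing + media change DIV 7; fixed DIV 12. Anti-MAP2/anti-synaptophysin, Hoechst nuclei; HCI puncta count per neuron, positive fitting direction vs DMSO.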

[2] = CCTE_Mundy_HCI_Cortical_Synap_Neur_Matur_SynapseCount: CCTE's Synaptogenesis and Neurite Maturation Assay in rat cortical cells for Synapse Count, Mundy Lab (AID 2284218)
In short: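 Endpoint: synapses/neuron by HCI (synaptophysin puncta on MAP2-labelled neurites, Hoechst nuclei). Rat primary cortical cells, AraC DIV 5, dosed DIV 7, fixed DIV 12; DMSO negative control.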

[3] = CCTE_Mundy_HCI_Cortical_Synap_Neur_Matur_NeuriteCount: CCTE's Synaptogenesis and Neurite Maturation Assay in rat cortical cells for Neurite Count, Mundy Lab (AID 2284222)
In short: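 Chemical exposure runs DIV 7–12 in rat cortical cultures, glia suppressed by AraC at DIV 5; measurement is at DIV 12. Imaging-derived neurite counts are fitted against DMSO baseline.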

[4] = CCTE_Mundy_HCI_Cortical_Synap_Neur_Matur_CellBodySpotCount: CCTE's Synaptogenesis and Neurite Maturation Assay in rat cortical cells for Cell Body Spot Count, Mundy Lab (AID 2284223)
In short: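 Rat cortical neurons; AraC @ DIV 5; dose + media change DIV 7; fix DIV 12; anti-MAP2/anti-synaptophysin IF, Hoechst; HCI count of soma synaptophysin puncta/neuron; DMSO = negative control.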

[5] = CCTE_Mundy_HCI_hNP1_Pro_ResponderAvgInten: CCTE's Proliferation Assay in human neuroprogenitor cells, Mundy Lab (AID 2284224; active = hit-call score of the fitted dose curve at least 0.9, where 1 is the maximum;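 note: human neural progenitor cells hNP1 derived from WA09 embryonic stem cells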)
In short: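 Human neuroprogenitors (hNP1, WA09 lineage) receive test chemical after 40 to 44 hours of attachment. A four-hour BrdU pulse begins twenty hours later, followed by fixation and high content imaging; signal is referenced to DMSO controls.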

[6] = UKN2_HCS_IMR90_cell_viability: Viability Assessment in the University of Konstanz (UKN) Leist Lab Neural Crest Cell Migration Assay in human induced IMR90 Pluripotent Stem Cells (UKN2) (AID 2284233);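 note: viability of neural crest cells differentiated from IMR90 iPSC measured by calcein-AM fluorescence imaging; cells exposed to compound for 24 h after a 24 h migration phase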
In short: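 cMINC format, iPSC-derived neural crest (IMR90); 24 h migration (EGF/FGF, N2-S), then 24 h toxicant. Calcein-AM/H-33342 stain 30 min; fluorescence intensity by HCS; DMSO-normalised, bidirectional fitting.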

[7] = CCTE_Mundy_HCI_Cortical_NOG_NeuronCount: CCTE's Neurite Outgrowth Assay in rat cortical cells for Neuron Count, Mundy Lab (AID 2284236; active = hit-call score of the fitted dose curve at least 0.9, where 1 is the maximum;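 note: neurons counted by imaging betaIII-tubulin and Hoechst stained cortical cells; cells exposed to compound for about 48 hours before fixation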)
In short: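 Read-out: neuron number by high-content imaging of betaIII-tubulin (Alexa Fluor-488) and Hoechst-labelled rat primary cortical cells.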

[8] = CCTE_Mundy_HCI_Cortical_NOG_BPCount: CCTE's Neurite Outgrowth Assay in rat cortical cells for Branch Point Count, Mundy Lab (AID 2284237);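 note: branch points counted about two days after chemical exposure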
In short: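 Measured 50.33 h after dosing, this morphology endpoint uses rat primary cortical cultures labelled for betaIII-tubulin. Branch points are quantified by high-content imaging, with DMSO as negative control and baseline.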

[9] = CCTE_Mundy_HCI_hNP1_Casp3_7: CCTE's Caspase-Glo 3/7 Assay in human neuroprogenitor cells for Apoptosis, Mundy Lab (AID 2284240)
In short: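 Neuroepithelial-lineage stem cells from WA09 embryonic cells were treated with chemicals after 40–44 h of culture. Twenty-four hours later, caspase-3/7 activation was detected luminescently after a 30 min room-temperature reagent step, with DMSO as baseline.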

[10] = CCTE_Mundy_HCI_hNP1_CellTiter: CCTE's Cell Titer-Glo 2 Assay in human neuroprogenitor cells for Viability, Mundy Lab (AID 2284241; active = hit-call score of the fitted dose curve at least 0.9, where 1 is the maximum;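 note: a hit is a drop in ATP luminescence versus DMSO meaning reduced viability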)
In short: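 Measures ATP content in human neural progenitors derived from WA09 embryonic cells. Read-out at 26.5 hours after dosing, with DMSO serving as the negative control and baseline.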

[11] = CCTE_Mundy_HCI_Cortical_Synap_Neur_Matur_NeuronCount: CCTE's Synaptogenesis and Neurite Maturation Assay in rat cortical cells for Neuron Count, Mundy Lab (AID 2284242; active = hit-call score of the fitted dose curve at least 0.9, where 1 is the maximum;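 note: hits reduce neuron count versus DMSO baseline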)
In short: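 Measured at DIV 12: fluorescently labelled neurons (Hoechst nuclei, MAP2) in rat primary cortical cultures, counted by high-content imaging. AraC suppressed glia from DIV 5; DMSO served as negative control.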

[12] = IUF_NPC2c_oligodendrocyte_migration_120hr: Leibniz Research Institute for Environmental Medicine (IUF) 120-hour Neural Progenitor Cell Migration Assay for Oligodendrocyte Migration (NPC2c) (AID 2284297)
In short: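 Read-out is the mean distance of O4-positive oligodendrocytes from the sphere core edge at 120 h, normalized to radial glia migration and fitted in the gain direction against DMSO. Spheres of primary human neural progenitors differentiated on laminin under continuous compound exposure.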

[13] = IUF_NPC2a_radial_glia_migration_120hr: Leibniz Research Institute for Environmental Medicine (IUF) 120-hour Neural Progenitor Cell Migration Assay for Radial Glia Migration (NPC2a) (AID 2284298)
In short: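 Readout: distance in um from sphere core edge to migration-area edge, derived from Hoechst nuclei density with a threshold-defined polynomial boundary. Spheres: hNPC, GW 16-19, 0.3 mm, on PDL/laminin; exposure 5 days; DMSO is baseline.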

[14] = IUF_NPC2a_radial_glia_migration_72hr: Leibniz Research Institute for Environmental Medicine (IUF) 72-hour Neural Progenitor Cell Migration Assay for Radial Glia Migration (NPC2a) (AID 2284299)
In short: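 Spheres of human primary neural progenitors migrate on poly-D-lysine/laminin under compound exposure at 37C, 5% CO2. The 72 h radial glia migration distance comes from brightfield images, measured manually.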

[15] = IUF_NPC2b_neuronal_migration_120hr: Leibniz Research Institute for Environmental Medicine (IUF) 120-hour Neural Progenitor Cell Migration Assay for Neuron Migration (NPC2b) (AID 2284300)
In short: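 Read-out is mean distance from sphere edge to each TUBB3-positive neuron at 120 h, expressed relative to radial glia migration distance and to DMSO baseline. Single 0.3 mm human NPC spheres differentiated on laminin under continuous compound exposure.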

[16] = IUF_NPC3_neuronal_differentiation_120hr: Leibniz Research Institute for Environmental Medicine (IUF) 120-hour Neuronal Differentiation Assay (NPC3) (AID 2284301)
In short: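 Neuronal differentiation of primary human neural progenitors measured by high-content imaging: percent TUBB3+ of Hoechst+ nuclei within migrated area at 120 h, seven-point serial dilution plus solvent control, gain or loss relative to DMSO.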

[17] = IUF_NPC4_neurite_length_120hr: Leibniz Research Institute for Environmental Medicine (IUF) 120-hour Neuronal Morphology Assay for Neurite Length (NPC4) (AID 2284302)
In short: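 Neurons from differentiating human fetal neural progenitor spheres are scored for average neurite length after five days of compound exposure. Fitting uses DMSO as negative control.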

[18] = IUF_NPC5_oligodendrocyte_differentiation_120hr: Leibniz Research Institute for Environmental Medicine (IUF) 120-hour Oligodendrocyte Differentiation Assay (NPC5) (AID 2284304; active = hit-call score of the fitted dose curve at least 0.9, where 1 is the maximum;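 note: primary human fetal neural progenitor spheres plated to migrate and differentiate; share of O4-positive cells among Hoechst nuclei found by CNN image analysis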)
In short: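 Oligodendrocyte differentiation was scored after 120 h as the O4-positive share of Hoechst-stained nuclei across the neurosphere migration area, using a trained convolutional neural network on high-content fluorescence images. Human fetal neural progenitor spheres were dosed from day 0, normalised to DMSO.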

[19] = IUF_NPC4_neurite_area_120hr: Leibniz Research Institute for Environmental Medicine (IUF) 120-hour Neuronal Morphology Assay for Neurite Area (NPC4) (AID 2284305; active = hit-call score of the fitted dose curve at least 0.9, where 1 is the maximum)
In short: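 Endpoint at 120 h: automated imaging of TUBB3/Hoechst-stained differentiating human neural progenitor spheres, neurite area per neuron from skeletonization. DMSO solvent control, not above 0.1%, set the baseline; medium was half-replaced on day 3.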

[20] = IUF_NPC2-5_cytotoxicity_72hr: Cytotoxicity Assessment at 72 hours in the Leibniz Research Institute for Environmental Medicine (IUF) Neural Progenitor Cell Migration and Differentiation Assay for Cytotoxicity (NPC2-5) (AID 2284306; active = hit-call score of the fitted dose curve at least 0.9, where 1 is the maximum;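 note: LDH release into supernatant measured by resorufin fluorescence marking membrane damage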)
In short: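 Primary human neural progenitor spheres migrate and differentiate on laminin. Compound is present from the start of differentiation, with DMSO kept at or below 0.1%. At 72 h, supernatant LDH is quantified fluorometrically, with values fitted in the positive direction.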

[21] = IUF_NPC2-5_cell_number_120hr: Cell Number Assessment at 120 hours in the Leibniz Research Institute for Environmental Medicine (IUF) Neural Progenitor Cell Migration and Differentiation Assay (NPC2-5) (AID 2284308);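 note: count of Hoechst-stained nuclei in migration zone around plated human neural progenitor spheres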
In short: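 hNPC spheres, one per well, PDL/laminin, N2 medium, 37C, 5% CO2. Dosing day 0 → half-medium change with fresh compound day 3 → fix 120 h. Readout: Hoechst+ nuclei count, migration area; 7 concentrations plus solvent control.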

[22] = IUF_NPC2-5_viability_120hr: Viability Assessment at 120 hours in the Leibniz Research Institute for Environmental Medicine (IUF) Neural Progenitor Cell Migration and Differentiation Assay (NPC2-5) (AID 2284312)
In short: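 Human fetal (GW 16-19) neural progenitor spheres of 0.3 mm were plated on poly-D-lysine/laminin in N2 differentiation medium and exposed from day 0 for 120 h, with half-medium refresh at day 3. Viability was read as alamar blue resazurin-to-resorufin fluorescence against DMSO.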

[23] = CCTE_Mundy_HCI_iCellGluta_NOG_NeuriteLength: CCTE's Neurite Outgrowth Assay in iCellGluta cells for Neurite Length, Mundy Lab (AID 2284318; active = hit-call score of the fitted dose curve at least 0.9, where 1 is the maximum)
In short: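 Automated high-content imaging of betaIII-tubulin (Alexa Fluor-488) and Hoechst-stained cells gave neurite length, normalized to the DMSO baseline.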

[24] = IUF_NPC1_cytotoxicity_72hr: Cytotoxicity Assessment at 72 hours in the Leibniz Research Institute for Environmental Medicine (IUF) Neural Progenitor Cell Proliferation Assay (NPC1) (AID 2284332; active = hit-call score of the fitted dose curve at least 0.9, where 1 is the maximum;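 note: rising LDH signal means more cytotoxicity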)
In short: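 Readout is fluorescence from LDH-dependent resazurin conversion, sampled from culture medium after compound contact lasting 72 h. Each well holds one 0.25-0.35 mm human progenitor sphere kept at 37C, 5% CO2 with EGF and FGF.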

[25] = CCTE_Mundy_HCI_iCellGluta_NOG_NeuronCount: CCTE's Neurite Outgrowth Assay in iCellGluta cells for Neuron Count, Mundy Lab (AID 2284340; active = hit-call score of the fitted dose curve at least 0.9, where 1 is the maximum;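 note: cells fixed about 48 h after compound addition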)
In short: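 Neuron count read by automated high-content imaging of Hoechst 33342 and betaIII-tubulin/Alexa Fluor-488 labelling in human iPSC glutamatergic neurons. Activity fitted relative to DMSO.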

[26] = CCTE_Mundy_HCI_iCellGluta_NOG_NeuriteCount: CCTE's Neurite Outgrowth Assay in iCellGluta cells for Neurite Count, Mundy Lab (AID 2284342; active = hit-call score of the fitted dose curve at least 0.9, where 1 is the maximum;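 note: chemical exposure about 48 hours starting 2 hours after plating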)

Measured: AC50

BrC1CC(Br)CC(Br)CC(Br)CC(Br)CC(Br)C1 (stereo unspecified)
active: [1] 3.23 µM | [2] 3.61 µM | [3] 4.27 µM | [4] 3.8 µM | [5] 7.21 µM | [7] 9.27 µM | [8] 8.4 µM | [9] 4.22 µM | [10] 8.39 µM | [11] 3.43 µM | [12] 1.24 µM | [15] 3.11 µM | [16] 1.72 µM | [17] 1.04 µM | [18] 0.856 µM | [19] 1.06 µM | [23] 3.77 µM | [25] 4.56 µM | [26] 4.69 µM
inactive: [6] | [13] | [14] | [20] | [21] | [22] | [24]
